The values that follow come from PubChem BioAssay (NCI).

“And” between values parts separate entries of the source, which are not always exact repeats. Equal values may be shown once. About 83,000 compounds went through this panel and 20% of them were active in at least one assay; those are over-represented in the sample as a whole.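 48-hour exposure, single concentration, 96-well plates; percent growth endpoint where 0 means no net growth. Active: below 10.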 A number with no mark means an inactive call. The source made the active and inactive calls.

Experiment in all cases: NCI-60 one-dose screen, 48 h (100 = growth as untreated, 0 = no growth, -100 = all killed)
What all share (details): 10 µM unless noted

Assay [1] concerns DU-145 prostate.
Assay [2] concerns K-562 leukemia.
For assay [3], the system named is MALME-3M melanoma.
In assay [4] the test system is MDA-MB-231 breast.
Assay [5] concerns RXF 393 renal.
Assay [6] deals with SF-268 CNS.
In assay [7] the test system is SF-295 CNS.
For assay [8], the system named is SF-539 CNS.
Assay [9] deals with UACC-257 melanoma.
Assay [10] relates to M14 melanoma.

Take `Cc1ccc(/C=C2\COc3ccc(O)c(O)c3C2=O)cc1`: the growth in assay [1] is 4.29% (active); in [2], 13%; in [3], -27.3% (active); in [4], -24.8% (active); in assay [5], -35.3% (active); in assay [6], -37.6% (active). The growth is 33.1% in assay [7], -63.9% (active) in assay [8], 10.1% in assay [9] and 3.41% (active) in assay [10].

As for `CCCCCC#CC1OC23CCCCC2C(C#N)(C(=N)O3)C1(C#N)C#N` (stereo not given), the growth is 102% in assay [1]; 84% in [2]; 98% in assay [3]; 95.8% in assay [4]; 105% in assay [5]; 102% in assay [6]. Moreover, the growth in [7] was 98.5%; in assay [8] it was 100%; in assay [9], 78.6%; in assay [10] it was 93.7%.

In the case of `O=C(/C=C/c1cccs1)Nc1ncc(Cc2ccc(Cl)c(Cl)c2)s1`, the growth in assay [1] is 59.5%; in [2], 35.2%; in [3] it was 53.1%; in assay [4] it was 82.9%; in assay [5] it was 72.8%; in assay [6], 67.9%. For the same compound, the growth was 30.2% in [7], 65.1% in [8], 90.8% in assay [9] and 29% in assay [10].

For `CC(=O)c1c(C)nc(SCC(=O)Nc2ccc(Cl)cc2)n1-c1ccc(Cl)cc1`, the growth was 106% in assay [1]; 83% in assay [2]; 90.8% in assay [3]; 82% in assay [4]; 67.3% in assay [5]; 92.5% in assay [6]. Also, the growth in [7] is 91.3%; in [8] it was 95.8%; in [9], 94.5%; in assay [10], 98.4%.

As for `Cc1nonc1-c1ccc2c(c1)OCO2`, the growth was 94.4% and 109% in [1]; 101% in assay [2]; 116% and 142% in [3]; 96.8% and 110% in [4]; 96.8% and 99.4% in assay [5]; 89.9% and 95% in assay [6]. In addition, the growth in assay [7] was 91.4% and 101%; in assay [8], 111% and 95.7%; in [9], 104% and 111%; in assay [10], 110% and 108%.

On to `CC1(C)C(N)=Nc2cc(OCCCN3Cc4ccc(OCCc5cn(CC(=O)N6CCC(CCN7CCCC7)CC6)nn5)cc4C3)c(OCC3CC3)cc21`, for which the growth in assay [1] is 111%; in assay [2], 88%; in [3] it was 106%; in [4], 112%; in assay [5] it was 113%; in [6] it was 86%. In addition, the growth in [7] is 100%; in assay [8] it was 97%; in [9], 112%; in assay [10], 108%.

Consider `O=C(CN1C(=O)S/C(=C\C(Cl)=C\c2ccccc2)C1=O)NC1C=CS(=O)(=O)C1` (stereo not given), for which the growth in [1] is 24.8%; in [2], 4.66% (active); in [3] it was -24.9% (active); in assay [4], 14.3%; in assay [5] it was -77.8% (active); in [6] it was 63.9%. Also, the growth in [7] was 80.8%; in assay [8], 1.56% (active); in assay [9] it was 45.2%; in [10], -49.9% (active).

Consider `C/C=C(/C)C(=O)O[C@@H]1CC(C)(C)CC2C34OC(=O)[C@@]21CC[C@@]3(C)[C@]1(C)CCC2C(C)(C)C(=O)CC[C@]2(C)C1C[C@@H]4Cl` (stereo not given in full), for which the growth in assay [1] is 104%; in [2], 85.6%; in assay [3], 90.8%; in assay [4] it was 93.4%; in [5], 108%; in [6], 93%. Besides, the growth was 97.3% in [7], 85% in assay [8], 89.8% in [9] and 93.1% in assay [10].

Take `CCCCCCCCCCCCCCCC(=O)O[C@@H]1[C@@H](O)[C@@H](O)C([C@H](NC(=O)[C@@H]2C[C@@H](CCC)CN2C)[C@H](C)Cl)O[C@@H]1SC` (stereo not given in full): the growth in assay [1] was 114%; in [2] it was 100%; in assay [3], 87.1%; in assay [4], 110%; in assay [5], 106%; in assay [6], 105%. In addition, the growth in assay [7] is 104%; in assay [8], 92%; in assay [9], 105%; in [10] it was 98.9%.

For `Cc1ccc(Nc2nc(-c3cc(O)c(C)c(C)c3O)cs2)cc1`, the growth in assay [1] is 97.3%; in [2], 66.5%; in [3], 109%; in assay [4], 104%; in assay [5], 99.3%; in assay [6], 92.3%. For the same compound, the growth is 101% in assay [7], 96.6% in assay [8], 104% in assay [9] and 96.6% in assay [10].

As to `Cc1[nH]c(C(=O)Nc2nc3ccc(NC(=O)CCN)cc3s2)c(Cl)c1Cl`, the growth in assay [1] was 48.4%; in [2], 6.04% (active); in assay [3] it was 53.8%; in assay [4], 51%; in assay [5] it was 81.9%; in [6], 56.2%. Also, the growth in assay [7] was 95.7%; in assay [8], 52.1%; in assay [9] it was 96.8%; in assay [10], 44.1%.

For `C=CCOc1ccc(/C=C2\SC(=S)N(CCc3ccc(O)cc3)C2=O)cc1`, the growth in assay [1] was 98.3%; in assay [2], 62.1%; in [3], 101%; in assay [4], 90.2%; in assay [5], 114%; in assay [6], 91.4%. The growth in assay [7] was 91.1%; in [8] it was 82.7%; in assay [9], 92.6%; in assay [10] it was 103%.
